# This is a sample that favours compounds with a hit; in the whole collection about 2.4% have one here.
# D2 ag-1: D2 dopamine receptor (human) agonism. HEK293 T-REx D2 cells, calcium flux agonist mode. 0.53% of 340,000 active. activation, % at 2 µM;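 active means activation over 3 SD above normal in the single-dose calcium agonist read, cut at about 30% in these data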; further: 0% is about no effect
# Target sequence (P14416 whole entry, looked up): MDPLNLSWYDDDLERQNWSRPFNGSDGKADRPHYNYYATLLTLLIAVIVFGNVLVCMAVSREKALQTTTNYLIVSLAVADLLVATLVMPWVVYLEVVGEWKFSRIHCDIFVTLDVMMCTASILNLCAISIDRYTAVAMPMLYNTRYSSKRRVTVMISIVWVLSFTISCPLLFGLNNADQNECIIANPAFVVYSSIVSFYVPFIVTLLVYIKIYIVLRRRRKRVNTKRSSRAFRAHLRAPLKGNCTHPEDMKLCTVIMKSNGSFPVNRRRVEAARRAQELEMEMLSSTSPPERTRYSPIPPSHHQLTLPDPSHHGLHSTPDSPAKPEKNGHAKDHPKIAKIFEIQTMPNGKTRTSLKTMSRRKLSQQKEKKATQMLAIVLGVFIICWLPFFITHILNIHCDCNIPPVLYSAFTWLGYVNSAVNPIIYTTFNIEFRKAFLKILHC
#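 Agonism is scored from calcium flux in a force-coupled, inducible HEK293 cell line expressing D2, read kinetically for 180 s after compound addition against dopamine controls.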
# D2 ag-2: human D2 receptor agonism in beta-arrestin assay | P14416 | AID 624465 | 0.084% of 360,000 active | activation, % (concentration not given with the values) | DiscoveRx PathHunter D2 beta-arrestin, luminescence, 90 min; 100% = 57 uM dopamine signal; in the data active means activation above about 40%
#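 Agonist mode: compounds alone added to overnight-plated D2 PathHunter cells for 90 min at 37 C, with 57 uM final dopamine (EC100) defining full response. Beta-arrestin recruitment detected by chemiluminescent reagent, read after 1 h at ambient temperature.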
# D2 PAM-1: human D2 receptor positive allosteric modulation; P14416; DiscoveRx D2 beta-arrestin cells, luminescence, 90 min; 100% = 57 uM dopamine signal; potentiation, % (no concentration beside the values); 0.23% of 360,000 active; AID 624464; in the data active means potentiation above about 50%
#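 PathHunter beta-arrestin assay in DiscoveRx D2 cells. Compounds were added with an EC20 of dopamine (50 nM final) for 90 min at 37 deg C. Luminescence was read 1 h after detection reagent, with 57 uM dopamine as the EC100 control.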
# D2 antag: antagonizes the human D2 dopamine receptor; AID 485344; 2% of 340,000 active; P14416; inhibition, % at 10 µM; HEK293 TREx D2 cells, calcium flux, dopamine EC80; in the data active means inhibition above about 30%; inactive means below that, where a call was filed; further: 0% is about no effect
#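 In this primary screen, negative modulation is detected by tracking calcium flux after an EC80 dopamine challenge in inducible HEK293 T-REx D2 cells preexposed to test compound for 180 s.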
# D2 PAM-2: positive allosteric modulators of human D2 dopamine receptor; potentiation, % at 10 µM; 0.34% of 340,000 active; HEK293 T-REx D2, calcium flux, EC20 dopamine potentiation; AID 485347; P14416;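 active means potentiation over 3 SD above the plate norm, cut at about 30% in these data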; further: 0% is about no effect
#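 Primary screen. Calcium kinetics in induced HEK293 T-REx D2 cells: compound pre-addition 180 s, EC20 dopamine, 180 s more.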
# * = called active by the depositor; ? = inconclusive; . = no result shown.
SMILES,D2 ag-1,D2 ag-2,D2 PAM-1,D2 antag,D2 PAM-2
O=C(N/C=N/OCc1ccc(Cl)cc1Cl)NOCc1c(Cl)cccc1Cl,0,-5,-4,31*,-6
N/C(=N\OC(=O)c1cccs1)c1ccccc1,0,11,?,-8,-2
CS(=O)(=O)c1nc(S(=O)(=O)c2ccc(Cl)cc2)c(NCc2ccccn2)s1,-1,-6,0,1,30*
CCc1ccccc1NC(=O)/C(C#N)=C\c1ccc(Sc2ccccc2)o1,0,-1,-3,-6,40*
Oc1ccc(NCc2ccccc2OCc2ccccc2)cc1,0,?,97*,-2,-14
Cc1nc(SCC(=O)Nc2cccc(Cl)c2)n[nH]1,0,-3,-6,-14,30*
COc1ccc(C(=O)NC(=S)Nc2ccccc2N2CCOCC2)cc1[N+](=O)[O-],0,-6,-34,39*,18
COc1ccc(C(=O)Nc2ccc(O)c3ccccc23)cc1OC,.,?,82*,.,.
O=C(Cn1cnc2c(nnn2Cc2ccc(F)cc2)c1=O)Nc1cccc(F)c1,1,1,-3,37*,-4
Cc1ccc(NC(=O)Cn2c(=O)n(Cc3nc(-c4ccccc4)no3)c(=O)c3ccccc32)c(C)c1,1,.,.,.,3
CCOC(=O)C1=C(O)C(=O)N(c2ccc(S(N)(=O)=O)cc2)C1c1ccc(OC)cc1OC (configuration not stated),0,-1,2,-12,42*
Cn1c(=O)c(NC2CCCCC2)c2c3c(cccc31)C(=O)c1ccccc1-2,110*,4,-1,60*,-10
CCN1C(=O)CSc2ccc(C(=O)NCc3ccccc3)cc21,0,2,-31,-21,-14
Cc1ccccc1NC(=O)CC1SC(=Nc2ccc(O)cc2)NC1=O (configuration not stated),3,-2,-8,14,-14
CC1=C(C(=O)OC2CCCCCC2)C(c2ccc(Cl)cc2Cl)CC(=O)N1 (configuration not stated),0,.,.,.,9
Brc1cccc(CN2CCCCCC2)c1,-1,-3,-4,-2,-12
CCOc1ccc(Nc2ncnc3c2nc2n3CCCCC2)cc1,-3,.,.,.,8
COc1cccc(N2CC(NC(=O)c3ccc(S(=O)(=O)N4CCCCC4)cc3)CC2=O)c1 (configuration not stated),-3,.,.,.,-5
CN1CCN(C(=O)c2ccccc2NC(=O)c2cccs2)CC1,1,-3,5,37*,5
CCOC(=O)c1cnc2c(OC)cccc2c1Nc1cccc(O)c1,-1,.,.,.,-6
CN(CCN1CCc2ccccc2C1)Cc1nc(Cc2ccccc2F)no1,-2,1,-15,41*,-12
CCOC(=O)c1cc(-c2ccccc2)n[nH]1,-1,-1,2,-15,-1
Cc1ccc(C(=O)COC(=O)c2cccc(NC(=O)c3ccc([N+](=O)[O-])cc3[N+](=O)[O-])c2)cc1,0,?,122*,11,6
CN(C)c1ccc(CNc2nc(-c3ccco3)nn2S(C)(=O)=O)cc1,-1,.,.,.,-4
COc1ccc(N2CCN(C(=O)c3ccccc3)CC2)c([N+](=O)[O-])c1,-1,-6,-2,6,-5
SMILES,D2 ag-1,D2 ag-2,D2 PAM-1,D2 antag,D2 PAM-2
Cc1nc(N2CCN(c3ccccn3)CC2)c2c(C)c(C(=O)N3CCN(c4cccc(Cl)c4)CC3)sc2n1,2,-1,-5,26,31*
CCOC(=O)CCc1c(C)c2cc3c(c(C)c2oc1=O)OCN(CCc1ccccc1OC)C3,24,.,.,.,-5
O=C(Nc1ccc(Cl)cn1)c1cccc(S(=O)(=O)N2CCCC2)c1,-1,-2,-4,-12,-3
CN(C)S(=O)(=O)Nc1ccc(Oc2ccccc2)cc1,0,-1,-20,35*,3
COc1ccc(CCNC(=O)c2n[nH]c3ccccc23)cc1,4,2,1,42*,-10
O=C1C(=O)N(C2CCN(C(=O)c3ccccc3Cl)CC2)CCN1Cc1ccc(F)cc1,0,.,.,.,1
Cc1cc(C)cc(C(=O)OCC(=O)N2CCCCCC2)c1,0,1,-1,42*,-23

# Compound activity (PubChem)
